Compound activity: PubChem, National Center for Advancing Translational Sciences (NCATS)
Most compounds without a hit are left out; they make up all but 2.3% or so of the library.
GLP-1R agonist: agonists of human GLP-1 receptor. P43220. HEK293 GLP-1R CRE-luciferase, luminescence, 4-6 h; cells express a hypersensitive GLP-1R form. Potency, µM (titrated, usually from 45.6 µM), inactives show at the top dose activation, actives largely listed as activators. 380,000 compounds, 0.007% hits; note: % of control where 0% means no effect
GRP78 ERSR act: inducers of ER stress response in human glioma cells | U87-MG GRP78 promoter luciferase reporter, 16 h | Potency, µM, inactives show top-dose activation, most hits filed as activators | AID 602332 | 420,000 compounds, 0.02% hits; note: series mostly up to about 76 µM; % of control where 0% means no effect; nearly all actives have a fitted effect of over 35% in size
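Stably transfected U87-MG glioma cells carrying a GRP78-based luciferase sensor; 16 h compound incubation. Luminescence end-point read 10 min after Bright-Glo addition at room temperature.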
PTHR1 agonist: agonists of human PTHR1 parathyroid hormone receptor | 410,000 compounds, 0.075% hits | Potency, µM (highest dose often 115 µM), inactives show top-dose activation, usual class: activators | HEK293 GP2 PTHR1 cells, GloSensor cAMP luminescence, 1 h | Q03431; note: nearly all actives have a fitted effect of over 55% in size
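HEK-293-derived GP2 cells expressing PTHR1 and a GloSensor cAMP reporter, 3,000/well, plated overnight, given luciferin plus IBMX (each 0.5 mM as added) for 1 h at 37 °C, then compound for 1 h at 37 °C. Luminescence was read after 15 min at room temperature.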
12-LOX inh: ALOX12 (human) lipoxygenase inhibition. P18054. purified 12hLO, xylenol orange hydroperoxide absorbance. Potency, µM (titrated, usually from 108 µM), without a hit: at the highest dose activity change, negative = inhibition, hits mostly inhibitors. 580,000 compounds, 1.1% hits. AID 1671190; note: % is set by controls: 0 for no effect and ±100 for the full control effect
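Hydroperoxide product was detected by ferrous iron/xylenol orange as the 573 to 405 nm absorbance ratio. Arachidonic acid at 40 uM (final) was turned over for 30 min at room temperature by 150 nM human 12hLO, pH 7.0 Hepes buffer, after 15 min compound preincubation.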
GLS inh: blocks human kidney-isoform glutaminase activity; Potency, µM (highest dose often 45.5 µM), without a hit: top-dose activity change, negative = inhibition, usual class: inhibitors; 410,000 compounds, 0.21% hits; AID 624170; O94925; GLS enzymatic activity, qHTS titration; note: % is set by controls: 0 for no effect and ±100 for the full control effect
Target sequence (O94925 whole entry, looked up, canonical isoform): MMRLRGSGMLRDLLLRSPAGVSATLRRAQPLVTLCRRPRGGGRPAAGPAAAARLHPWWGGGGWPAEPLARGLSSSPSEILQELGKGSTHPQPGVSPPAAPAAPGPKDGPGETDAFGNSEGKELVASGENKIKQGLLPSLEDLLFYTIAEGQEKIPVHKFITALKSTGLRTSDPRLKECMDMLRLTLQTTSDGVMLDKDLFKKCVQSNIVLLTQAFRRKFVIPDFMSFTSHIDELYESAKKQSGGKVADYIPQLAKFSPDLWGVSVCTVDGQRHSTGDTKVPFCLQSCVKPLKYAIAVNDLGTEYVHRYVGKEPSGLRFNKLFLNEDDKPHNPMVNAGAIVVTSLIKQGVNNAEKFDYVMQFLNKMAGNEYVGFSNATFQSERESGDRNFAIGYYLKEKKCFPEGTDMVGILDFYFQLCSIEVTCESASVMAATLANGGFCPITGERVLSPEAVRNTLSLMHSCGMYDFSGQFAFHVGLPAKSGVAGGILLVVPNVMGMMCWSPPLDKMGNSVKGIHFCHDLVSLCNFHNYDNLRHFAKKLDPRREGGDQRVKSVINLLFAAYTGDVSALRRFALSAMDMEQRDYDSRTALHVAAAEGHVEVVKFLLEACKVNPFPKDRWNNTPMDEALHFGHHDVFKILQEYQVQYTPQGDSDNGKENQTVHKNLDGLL
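Two-point fluorescence kinetic (t0, 30 min RT) for hKGA; glutamate detected via glutamate oxidase–HRP–Amplex Red. Substrate: 1 mM L-glutamine solution; buffer 45 mM KH2PO4, pH 8.2.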
GLP-1R inv ag: GLP-1 receptor (human) inverse agonism; P43220; HEK293 GLP-1R CRE-luciferase, luminescence, 24 h; GLP-1R form is constitutively active; Potency, µM (doses to about 38.3 µM), for inactives: at the top dose activity change, negative = inhibition, actives largely listed as inhibitors; 410,000 compounds, 1.6% hits; AID 624417; note: % is set by controls: 0 for no effect and ±100 for the full control effect; nearly all actives have a fitted effect of over 55% in size
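Inverse agonists were sought by their lowering of basal cAMP reporter luciferase output in HEK293 cells stably carrying constitutively active human GLP-1R, after 24 h compound treatment.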
* hit, by the source's call; i = inactive; ? = inconclusive; . = not tested or not shown; ! = not active in a repeat; [ ] = dose if it differs, or a comment. Calls come from the whole dose curve; as a rule, active = well fitted curve in the direction sought with a large enough effect; inconclusive = small, poorly fitted or top-dose-only effect, or another doubt; inactive = no such curve, though single readings can be large; an effect the other way counts as inactive or inconclusive. Potency is the fitted concentration of half-maximal effect.

SMILES | GLP-1R agonist | GRP78 ERSR act | PTHR1 agonist | 12-LOX inh | GLS inh | GLP-1R inv ag
COc1ccc(-c2nc(C(=O)NCC3CCCO3)cc3c2[nH]c2ccccc23)cc1 (configuration not stated) | -4.6% | -1.6% | i | -2.1% | 2.8% | 10µM*
C[S+](=O)([O-])N1CC2(CCCN(Cc3ccc(Cl)cc3)C2)Cc2ccccc21 (configuration not stated) | . | . | . | 4.0%[6.33 µM] | . | .
CN(Cc1ccccc1)C(=O)CNC(=O)Nc1ccccc1 | . | . | . | -21.3% | . | .
Cc1cc(C)c(CC(=O)O)c(C)c1 | . | . | . | 1.58µM* | . | .
CC(C)=CCC/C(C)=C/COC=O | . | . | . | -3.8%[176 µM] | . | .
O=C(COC(=O)c1ccccc1)Nc1ncc([N+](=O)[O-])s1 | -9.3% | 3.6% | -28.3% | 39.8µM* | 168.7% | 16.2%
NC(=O)C(c1ccc(F)cc1)c1ccc(C(=O)c2ccccc2)cc1 (configuration not stated) | -1.4% | 2.2% | -19.7% | -11.9% | 1.4% | ?
CC1C=CCC2C(=O)N(c3cccc(C(=O)NCc4ccccc4)c3)C(=O)C12 (configuration not stated) | 6.5% | -3.6% | i | 31.6µM* | 2.7% | -5.1%
O=C(CN1CCN(c2ccccc2Cl)CC1)NC1CCCc2ccccc21 (configuration not stated) | 3.0% | -2.6% | i | -24.1% | 0.2% | 10µM*
O=C(c1ccc(Cl)cc1)N1CC2(CCCN(Cc3ccc(Cl)cc3)C2)Cc2ccccc21 (configuration not stated) | . | . | . | 3.55µM* | . | .
Cn1c(SCC(=O)N2CCc3ccccc32)nnc1-c1cccc(NC(=O)c2ccccc2F)c1 | . | . | . | 35.5µM* | . | .
NC(N)=NN=Cc1ccnc2ccccc12 | 4.4% | -2.5% | -0.5% | ? | -6.9% | 1.2%
Cc1ccc(NC(=O)c2cc(S(=O)(=O)NCCc3ccc(Cl)cc3)ccc2F)cc1 | . | -0.5% | -27.6% | ? | -9.6% | 11.2µM*
CC(=O)c1sc(NC(C)C)c(C#N)c1N | . | . | . | 17.8µM* | . | .
Cc1ccc(Cc2c(-c3ccc(C)cc3)nc3ccc(Br)cn23)cc1 | 20.7% | 1.9% | -45.1% | 10µM* | -4.7% | ?
COc1ccc(CCN(C)CCc2ccc(OC)c(OC)c2)cc1OC | 6.9% | -5.9% | -24.8% | 4.7% | 23.3% | 33.5%
Cc1noc2nc(C(C)C)cc(C(=O)NC3CCCc4c3[nH]c3ccccc43)c12 (configuration not stated) | . | . | . | 31.6µM* | . | .
O=C(NNC(=O)c1cc(-c2ccc(Cl)cc2Cl)nc2ccccc12)Nc1ccccc1 | -20.4% | 4.4% | -26.2% | 5.1% | 1.2% | 2.82µM*
CNc1ccc(Cl)nn1 | 4.8% | -1.4% | -10.4% | 1.8% | 6.4% | 10.1%
O=C(Nc1ccc2oc(-c3ccncc3)nc2c1)c1cccc(Cl)c1 | . | . | . | 4.8% | . | .
Cc1ccccc1OCC(=O)OCC(=O)Nc1ncc(Cl)c(C)c1Cl | 2.2% | -1.0% | i | 8.91µM* | ? | 7.7%
COc1ccc2c(c1)c(/C=C/c1cc[n+](C)cc1)cn2C | -3.0% | -0.9% | -2.8% | 50.1µM* | 10.6% | -37.4%
CCC1=NN2C(=N)/C(=C\c3ccc(OCc4cc(=O)n5nc(CC)sc5n4)c(OC)c3)C(=O)N=C2S1 | -5.3% | -3.4% | 17.2% | -9.4% | 11.2µM* | 19.4%
O=C(Nc1ccc(F)cc1F)c1cc(-c2ccc[nH]2)n[nH]1 | . | . | . | 11.2µM* | . | .
CC(C)C[C@H](NC(=O)NCCc1ccccc1F)C(=O)O | . | . | . | -23.6% | . | .
SMILES | GLP-1R agonist | GRP78 ERSR act | PTHR1 agonist | 12-LOX inh | GLS inh | GLP-1R inv ag
COCCN(Cc1cccs1)S(=O)(=O)c1cc(-c2cc(C)no2)ccc1C | . | -1.5% | -75.5% | -23.8% | -8.6% | ?
O=C(O)Cn1cc2c(n1)CCCC2 | -5.9% | -4.7% | -23.9% | 20µM* | -0.8% | 0.3%
O=C(NC(Cc1ccccc1)c1ccccc1)C1CCCO1 (configuration not stated) | . | . | . | -27.4% | . | .
CC(=O)NCCNc1nc(-c2cccc(NS(C)(=O)=O)c2)nc2ccccc12 | . | 5.7% | . | 2.24µM* | . | .
Cc1ccc(Cc2c(-c3cccc(Br)c3)nc3ccc(Br)cn23)cc1 | -0.6% | 2.0% | -25.5% | 25.1µM* | 19.9% | -8.4%
O=Cc1s/c(=N\S(=O)(=O)c2ccccc2)n(CCCCl)c1Cl | -5.5% | -14.6% | -22.7% | ? | -8.7% | 2.82µM*
Cc1cc(OCC(=O)Nc2ccc(NC(=O)C3CC3)cc2C(F)(F)F)ccc1Cl | . | . | . | 14.7% | . | .
CC(=O)Nc1cccc(NC(=O)c2nccnc2-c2nc3ccccc3s2)c1 | . | . | . | 1.3% | . | .
COc1cc(/C=C(\CCC(=O)O)c2nc3ccccc3s2)ccc1OCC(=O)Nc1c(Cl)cccc1Cl | 0.5% | -0.4% | -22.0% | 2.5% | 10µM* | 14.6%
CN(C)C(=O)C1CN(C(=O)NC2CCCCC2)CC12CCOCC2 (configuration not stated) | . | . | . | 15.7% | . | .
Cc1ccc(S(=O)(=O)NC(C(=O)Oc2ccc3c(C(F)(F)F)cc(=O)oc3c2)c2ccccc2)cc1 (configuration not stated) | -3.7% | -3.5% | i | 50.1µM* | 4.6% | 19.4%
Cc1cccc(C)c1NC(=O)CCCSc1nnc(-c2ccc(Cl)cc2)n1-c1ccccc1 | -0.9% | -5.3% | -38.1% | -12.5% | -8.5% | 5.62µM*
COc1ccc(C)cc1S(=O)(=O)Nc1cc(Cl)ccc1Cl | -33.7% | -3.0% | i | 0.0% | -9.8% | 8.91µM*
COc1ccc(Cc2c(-c3ccco3)nc3ccc(Br)cn23)c(C)c1 | -2.0% | -11.0% | -93.2% | ? | ? | ?
O=C(CC(=O)Nc1ccc(Br)cc1)Nc1ccc(Br)cc1 | -1.9% | 1.1% | i | 0.0% | 9.4% | -22.5%
CC(C)(NS(=O)(=O)OCC(Cl)(Cl)Cl)c1ccccc1 | 1.5% | -1.4% | -6.6% | 2.6% | -9.6% | ?
O=C1NCCCCCCN(Cc2ccncc2)[C@@H]2CN(Cc3ccncc3)CC[C@@H]12 | . | . | . | 172.7% | . | .
COC(=O)c1ccccc1NC(=O)c1ccc(COc2ccccc2)o1 | 10.6% | 0.7% | -0.2% | ? | 8.6% | ?
O=C1/C(=C\c2ccco2)NC(=S)N1c1ccccc1 | 5.0% | 5.5% | -50.0% | 15.8µM* | 0.0% | 20.2%
S=C(Nc1ccc(Cl)cc1Cl)NC1CCN(Cc2ccccc2)CC1 | 5.4% | -5.0% | i | -26.0% | 16.8% | ?
Cc1ccc(Cc2c(-c3ccc(Cl)cc3)nc3ccc(Br)cn23)cc1 | -1.7% | 4.5% | i | ? | -4.7% | ?
